Rows were chosen to be rich in hits. Some 3.4% of all compounds tested hit in one or more screens of this group.
FBW7 act = FBW7 E3 ligase activators, primary screen, biochemical, AlphaScreen, human. F-box/WD repeat-containing protein 7 (Homo sapiens), Q969H0. 650,000 tested, 0.13% active. normalized activity (activation), % at 26.1 µM. AlphaScreen FBW7–phospho-cyclin E peptide binding, activator screen; in the data active means normalized activity above about 1.9%;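 further: purified mutant Fbw7 with reduced substrate affinity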
TEAD-YAP inh = TEAD-YAP interaction inhibition, primary screen, TEAD-YAP interaction inhibitor project, luminescence, HEK-TIYL cells; AID 1259422, 2018; 640,000 tested, 1.4% active; inhibition, % at 9.12 µM; TEAD-Gal4/YAP UAS-luciferase luminescence; in the data active means inhibition above about 32%
GPR151 activ = activators of human GPR151, primary screen, cell-based, PathHunter beta-arrestin, luminescence; activation, % at 11.2 µM; G-protein coupled receptor 151 (Homo sapiens), Q8TDV0; PathHunter beta-arrestin GPR151 cells; AID 1508602, 2020; 650,000 tested, 1% active; in the data active means activation above about 4.9%
MITF primary = MITF inhibitors, primary screen, biochemical, AlphaScreen, human; Microphthalmia-associated transcription factor (Homo sapiens), O75030; AlphaScreen MITF homodimerization, bead proximity signal; inhibition, % at 2.6 µM; 650,000 tested, 0.91% active; in the data active means inhibition above about 50%
Target sequence (O75030 whole entry, looked up): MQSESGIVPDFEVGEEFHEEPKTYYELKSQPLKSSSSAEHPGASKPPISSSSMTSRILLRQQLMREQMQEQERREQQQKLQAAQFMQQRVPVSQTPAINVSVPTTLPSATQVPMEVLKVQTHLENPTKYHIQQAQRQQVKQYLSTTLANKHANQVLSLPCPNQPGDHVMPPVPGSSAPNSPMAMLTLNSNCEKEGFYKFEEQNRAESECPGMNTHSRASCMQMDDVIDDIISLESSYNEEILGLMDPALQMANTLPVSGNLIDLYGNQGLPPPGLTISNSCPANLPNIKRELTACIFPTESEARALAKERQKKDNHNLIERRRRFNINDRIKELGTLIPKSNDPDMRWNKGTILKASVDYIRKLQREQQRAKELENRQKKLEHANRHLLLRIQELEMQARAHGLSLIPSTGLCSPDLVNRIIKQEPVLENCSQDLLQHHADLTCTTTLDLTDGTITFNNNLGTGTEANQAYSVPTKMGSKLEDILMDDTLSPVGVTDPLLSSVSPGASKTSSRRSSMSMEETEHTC
MITF confirm = MITF inhibitors, retest of hits, confirmation, biochemical, AlphaScreen, triplicate; shares compounds with MITF primary; AlphaScreen MITF homodimerization, biotin/His-MITF beads; inhibition, % at 2.6 µM; 4,700 tested, 16% active; AID 1259372, 2018;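 active means inhibition above a cutoff derived from the DMSO control wells, cut at about 28% in these data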;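 further: inhibitors lower the bead chemiluminescence by keeping MITF from dimerizing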
AlphaScreen DR = AlphaScreen optical interference compounds, dose response, counter-screen, biochemical, HTS | shares compounds with MITF primary | 480 tested, 6% active | AID 1259373, 2018 | IC50, µM | AlphaScreen optical interference counterscreen, cell-free; call rule not given here
AS interf ctr = AlphaScreen optical interference compounds, counter-screen for MITF inhibitor project, biochemical, triplicate; shares compounds with MITF primary; LysRS AlphaScreen counterscreen, signal interference; inhibition, % at 2.6 µM; 4,700 tested, 7.6% active;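 active means inhibition above a cutoff derived from the DMSO control wells, cut at about 30% in these data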
A number is an active result; 0 = inactive; - = no result given; ! = a repeat was not active.

SMILES	FBW7 act	TEAD-YAP inh	GPR151 activ	MITF primary	MITF confirm	AS interf ctr	others
CCN1CCN(CCCOc2ccc3c(c2)CCC3)CC1	0	0	0	61	0	0
CC(C)(C)c1cc(Cl)ccc1OCCN1CCNCC1	0	0	0	58.7	0	0
O=C(N/N=C\c1cccc([N+](=O)[O-])c1)c1cnccn1	0	0	0	65.5	0	0
O=C(CSc1nnc2ccccn12)NC12CC3CC(CC(C3)C1)C2	0	0	0	0	-	-
COc1ccc(CNC(C)c2ccc(-n3ccnc3)cc2)cc1F (stereo not drawn)	0	0	0	65.5	0	0
CCOC(=O)c1c(NC(=O)c2ccc(S(=O)(=O)N(CC)CC)cc2)sc2c1CCN(C(C)=O)C2	0	0	0	0	-	-
O=C(CNC1CCCCC1)NC(c1ccccc1)c1ccccc1	0	0	0	52	0	0
COc1cc(OC)c(N(C)C(=O)Cn2ncc3c(=O)oc4ccc(C)cc4c32)cc1Cl	0	0	0	0	-	-
COc1cc(Nc2c3c(nc4ncnn24)CCC3)cc(OC)c1	0	0	0	0	-	-
Cc1ccccc1/C=N/NC(=O)c1ccccc1C	0	0	0	0	-	-
O=C(C1CCCN(Cc2cccc([N+](=O)[O-])c2)C1)N1CCCCCC1 (stereo not drawn)	0	0	0	69	0	0
COc1ccc2c(C)cc(N3CCCN(C)CC3)nc2c1	0	0	0	62.0	0	0
Clc1ccc(OCCN2CCOCC2)c(Br)c1	0	0	0	0	-	-
O=C(Nc1cc([N+](=O)[O-])ccc1C(=O)NCCc1ccccc1)c1ccccc1	0	0	0	67	0	0
COc1ccc(N2CC(CNC(=O)Cc3ccc(F)cc3)CC2=O)cc1 (stereo not drawn)	0	0	0	55	0	0
CC1CCCC(N2CCN(Cc3ccc(Cl)cc3)CC2)C1 (stereo not drawn)	0	0	0	73	0	0
O=C(CN1CCN(Cc2cn3ccccc3n2)CC1)c1ccco1	0	0	0	54	0	0
COc1cc(CN2CCN(CCO)CC2)cc([N+](=O)[O-])c1O	0	0	0	75	0	0
O=C(NCC1CCCO1)C(=O)Nc1nccs1 (stereo not drawn)	0	0	0	98.8	0	0
COc1ccc(-c2noc(CC(=O)N(C)c3ccccc3Cl)n2)cc1	0	0	0	0	-	-
O=C(OC1CCCC1=O)c1ccc(N2CCCC2=O)cc1 (stereo not drawn)	0	0	0	62.4	44.4	0	AlphaScreen DR=0
COc1ccc(CCNC(=O)CCCCCn2c(SCC(=O)Nc3cc(C)[nH]n3)nc3ccsc3c2=O)cc1OC	0	0	0	0	-	-
Cc1cnccc1NC(=O)c1cccs1	0	0	0	0	-	-
CCCN(CCO)Cc1c(F)cccc1Cl	0	0	0	56	0	0
c1ccc(-c2cc3ccccc3[nH]2)nc1	0	0	0	0	-	-
SMILES	FBW7 act	TEAD-YAP inh	GPR151 activ	MITF primary	MITF confirm	AS interf ctr	others
Cc1ccc(-c2cnn3c(NCc4cccs4)ccnc23)cc1	0	0	0	0	-	-
C/C(=N/NC(=O)c1ccccc1)C1CC1	0	0	0	0	-	-
CCCCSc1nnc2c(n1)OC(c1ccccn1)Nc1ccc(Br)cc1-2 (stereo not drawn)	0	0	0	0	-	-
CCC1(C2CCN(CCc3ccccc3)CC2)NC(=O)N(Cc2ccc3c(c2)OCO3)C1=O (stereo not drawn)	0	0	0	0	-	-
O=S(=O)(c1ccc(Cl)cc1)N1CCN(Cc2cccc(Br)c2)CC1	0	0	0	50.7	0	0
O=C1CCCN1C(=O)CN1CCCCC1	0	0	0	52.4	0	0
COc1ccc(-c2csc(NC(=O)c3ccc(S(=O)(=O)N4CCCCC4)cc3)n2)cc1OC	0	0	0	0	-	-
CC(C(O)c1ccccc1)N(C)CC(=O)Nc1c2c(nc3ccccc13)N(C)CC2 (stereo not drawn)	0	0	0	67	0	0
COc1ccc(/C=C2/SC(=O)N(CCCC(=O)Nc3ccccc3O)C2=O)cc1	0	0	0	0	-	-
COc1ccc(-c2cc3nccc(C4CCCNC4)n3n2)cc1OC (stereo not drawn)	0	0	0	0	-	-
C#CCOc1cc(Br)c(C=O)cc1OCC	0	0	0	0	-	-
COc1ccc(CNc2ccnc3c(-c4cccc(C(=O)NCCN(C)C)c4)cnn23)cc1	0	0	0	0	-	-
CN1C(=O)S/C(=C\C=C\c2ccco2)C1=O	0	0	0	0	-	-
CCOC(=O)C1=C(C)N=c2s/c(=C\c3c(C)[nH]c4ccccc34)c(=O)n2C1c1ccccc1 (stereo not drawn)	0	0	0	66.2	0	0
O=[N+]([O-])c1ccccc1S(=O)(=O)N1CCN(Cc2cccc(Br)c2)CC1	0	0	0	0	-	-
C/C=C\C1=C(C(=O)O)N2C(=O)C(NC(=O)C(N)c3ccc(O)cc3)C2SC1 (stereo not drawn)	0	0	0	51	28	0	AlphaScreen DR=0
COc1ccc(-c2noc(Cc3ccc(C)cc3)n2)cc1	0	0	0	0	-	-
O=C(O)C1=NN(c2ccccn2)C(=O)CC1	0	0	0	77	0	100
COC(=O)c1ccc(OCCCCN2CC(C)OC(C)C2)cc1 (stereo not drawn)	0	0	0	54	0	0
COc1cc(Nc2nc(Nc3ccc(N4CCOCC4)cc3)nc3c2ncn3C(C)C)cc(OC)c1OC	0	0	0	0	-	-
C=CCN(CC=C)CCOc1ccc(C)cc1OC	0	0	0	0	-	-
OCCN1CCN(Cc2ccc(Br)s2)CC1	0	0	0	59	0	0
COc1cc(/C=N/N=C2\NC(=O)C(CC(=O)O)S2)ccc1OCc1ccc(C)cc1 (stereo not drawn)	0	0	0	66	45	0	AlphaScreen DR=0
CCOC(=O)C1CCN(C(=O)/C=C/c2ccc(F)cc2)CC1	0	0	0	71	0	0
Cc1ccc(-c2cc(C(=O)Nc3nnc(C)s3)c3ccccc3n2)s1	0	0	0	65	0	0
SMILES	FBW7 act	TEAD-YAP inh	GPR151 activ	MITF primary	MITF confirm	AS interf ctr	others
Cc1[nH]c(=O)[nH]c1C(=O)CCCCC(=O)OCC(=O)Nc1ccccc1C#N	0	0	0	113	99	76
CCOc1ccccc1OCCOCCNCc1ccccc1	0	0	0	82	0	0
Cc1ccc2nsnc2c1NC(=O)c1ncn[nH]1	0	0	0	53	0	0
O=[N+]([O-])c1ccc(OCCCn2cncn2)cc1	0	0	0	0	-	-
Cc1cccc(C(=O)Nc2ccc(Br)cc2F)c1[N+](=O)[O-]	0	0	0	0	-	-
C1=CC2CC1CC2CN1CCN(Cc2ccccn2)CC1 (stereo not drawn)	0	0	0	73.7	0	0
CCC1C(=O)Nc2ccccc2N1C(=O)CCl (stereo not drawn)	0	0	0	0	-	-

Source: PubChem (The Scripps Research Institute Molecular Screening Center)
